According to PubChem BioAssay AID686971 (National Center for Advancing Translational Sciences (NCATS), 2013):
Among all 360,000 compounds or so, about 7,500 (2.1%) were called active. Not shown: some 8% with an inconclusive outcome. Calls follow the shape of the dose curve; as a rule, active = well fitted cell-killing curve with a large enough effect; inconclusive = small, poorly fitted or top-dose-only effect, or effect the other way, or another doubt; inactive = no such curve, though single readings can be large or run the other way. The list comes from a sample in which actives are over-represented; it also holds similar structures and randomly drawn compounds. The source holds several records for some structures; these can differ, active in one and inactive in another.

Test: qHTS for induction of synthetic lethality in tumor cells producing 2HG: qHTS for the HT-1080-IDH1KD cell line
Details: HT-1080 IDH1 knockdown viability, ATP luminescence, 48 h; series mostly up to 46.1 µM; activity, negative = toxicity: at the top concentration
Text: Unbiased genomic sequencing for 22 glioma genomes found recurrent mutation of IDH1 on chromosome 2q33, a gene encoding the cytosolic isoform of IIDH1 associated with the tri-carboxylic acid cycle (TCA) that catalyzes the oxidative decarboxylation of isocitrate, yielding alpha-ketoglutarate and CO2 via NADP+ to NADPH conversion. Subsequent studies confirmed the recurrent IDH mutations in up to 70% of secondary gliomas and in 10% of AML cases. In addition, the somatic mutation of cancer-associated IDH1 is a point mutation resulting in various amino-acid substituents at Arginine132 (IDH1 R132), a key residue found in the enzyme's active site that when mutated, results in the loss-of-function in metabolizing isocitrate but confers a gain-of-function to produce the oncometabolite 2-hydroxyglutarate (2HG). This in effect defines IDH1 as an oncogene and provides an extraordinary opportunity to discover chemical probes against mutant IDH1 that may translate into much needed new therapies for glioma and AML patients.
This assay aims to perform a synthetic-lethal screen for chemical probes specific for 2HG-producing tumor cells using matched paired cell lines (1) HT-1080-NT fibrosarcoma cell line that overproduces 2HG and (2) HT-1080-IDH1KD cell line which has IDH1 expression knocked-down. Desirable compounds are toxic to the NT fibrosarcoma cell line but not to the IDH1KD cell line. The data in this AID corresponds to the results of the qHTS against the HT-1080 IDH1KD cell line.
[1] Dang L, Jin S, Su SM. IDH mutations in glioma and acute myeloid leukemia. Trends of Mol Med. 2010; 16(9): 387-97.
[2] Dang L et al. Cancer-associated IDH1 mutations produce 2-hydroxyglutarate. Nature. 2010; 465(7300):966.
Molecular Libraries Probe Production Centers Network [MLPCN]
NIH Chemical Genomics Center [NCGC]
Assay Submitter (PI): Lenny Dang Ph.D., Agios Pharmaceuticals
Suspensions of trypsinized HT-1080-IDH1KD cells were dispensed into white, tissue culture-treated, solid 1536-well plates at 5uL/well (750 cells/well final concentration) in RPMI medium supplemented with 5% FBS. Plates were incubated at 37 degrees C for 2 hours, after which 23 nL of compounds or DMSO were delivered to each well using a pin tool. Plates were then incubated at 37 degrees C for an additional 48 hours. CellTiter-Glo viability reagent (Promega) was dispensed into wells (2.5uL/well) and incubated at room temperature for 10 minutes. The plates were measured on a PerkinElmer ViewLux plate reader for luminescent signal (clear filter, 1 sec exp.). DMSO-treated control wells and media-only (no cells) control wells were used to normalize %Activity of identified toxic compounds; DMSO-treated wells corresponded to 0%Activity (100% viability), while media-only controls were used to normalize 100%Activity (0% viability). To minimize variability between cell lines, both HT-1080-NT and HT-1080-IDH1KD lines were dispensed and treated with identical compound series in single batches.
Concentration-response curves were fitted to the signals arising from the resulting luminescence. The concentration-effect curves were then classified based on curve quality (r2), response magnitude and degree of measured activity, and compounds were subsequently categorized based on their curve class.
Potency is read from the fitted curve at half-maximal effect.

| Compound | Potency | activity, negative = toxicity |
| --- | --- | --- |
| COc1ccc(C2C=C(C)Oc3c2c(=O)oc2ccccc32)cc1OC (stereo not given) |  | -5.45% (inactive) |
| O=C1C2CCN(CC2)C1(CO)CO |  | 9.29% (inactive) |
| C[C@]12CC[C@H](O)C[C@H]1CC[C@@H]1C2CC[C@]2(C)[C@@H](C3=CC(=O)OC3)[C@@H](O)C[C@]12O (stereo not given in full) | 3.66 µM (active) |  |
| Cc1ccc(C2CN(C)CC2C(=O)c2ccc(F)cc2)cc1 (stereo not given) |  | -14.3% (inactive) |
| CCOc1ccc(-c2cc(C)[n+](CCN(CC)CC)c(-c3ccc(OCC)cc3)c2)cc1 | 5.17 µM (active) |  |
| CC1CC=CCC12C(=O)NC(=S)NC2=O (stereo not given) |  | 12.1% (inactive) |
| CCn1cc(CN2CCCC(C(=O)c3cccc(C(F)(F)F)c3)C2)cn1 (stereo not given) |  | 5.48% (inactive) |
| CCOC(=O)CNC(=O)N1Cc2cc(N3CCCCC3)ccc2-n2nncc2C1 |  | 15.5% (inactive) |
| C[C@H]1CN([C@@H](C)CO)C(=O)CCCn2nncc2CO[C@H]1CN(C)C(=O)Oc1ccccc1 |  | -2.35% (inactive) |
| C[C@]12CCC3C(CC[C@H]4C[C@@H](O)CC[C@]34C)C1C[C@@H](O)[C@H]2O (stereo not given in full) |  | 7.01% (inactive) |
| CC(=O)NCC1=C(c2ccc3ccccc3c2)C[C@@H]2CC[C@H]1N2Cc1ccco1 |  | 0.901% (inactive) |
| CCN1CC2C3CCC(C)(O3)C2C1 (stereo not given) |  | 13% (inactive) |
| CC=C(C)C(=O)OC1CCN2CC=C(COC(=O)C(O)(C(C)OC)C(C)(C)O)C12 (stereo not given) |  | 1.21% (inactive) |
| Cc1cc(C)cc(NC(=S)NC2CC3CCCC(C2)N3Cc2cccs2)c1 (stereo not given) | 12.6 µM (active) |  |
| CCN1C(=O)C(=Cc2c(C)n(CC(=O)NCC3CCCO3)c3ccccc23)C(=O)N(CC)C1=S (stereo not given) |  | -8.26% (inactive) |
| C[C@]12CCCCC1=CC(=O)C1C2CC[C@@]2(C)C1C[C@@H](F)[C@@H]2O (stereo not given in full) |  | -0.58% (inactive) |
| Cc1ccc(-c2nc3ccccc3c(=O)n2-c2ccc(Br)cn2)cc1 |  | 22.6% (inactive) |
| CCCCCCCCCCCCn1ccc(=N)cc1 | 1.84 µM (active) |  |
| CN1C2C=C(N(C(=O)c3ccc(Cl)cc3)c3ccccc3)CC1CC2 (stereo not given) |  | -4% [at 9.24 µM] (inactive) |
| CC1([N+](=O)[O-])COP(=O)(Nc2ccc(F)cc2)OC1 (stereo not given) |  | 2.49% (inactive) |
| COc1ccc(N2C(=O)/C(=C/c3ccco3)C(=O)NC2=S)cc1 |  | 1.76% (inactive) |
| CC(C)n1c(=O)c(C=Nc2ccc(Br)cc2)c(O)n(Cc2ccco2)c1=O |  | -19.8% (inactive) |

| Compound | Potency | activity, negative = toxicity |
| --- | --- | --- |
| CC(=NCc1ccc2c(c1)OCO2)c1c(O)[nH]c(=O)[nH]c1=O | 20.6 µM (active) |  |
| c1cc2c(cc1CCNC1CCCCCC1)OCO2 |  | 5.41% (inactive) |
| Fc1ccc(N2CCN(Cc3ccc4c(c3)OCO4)CC2)cc1 |  | -4.13% (inactive) |
| O=C1NC(=O)C(CCOc2ccccc2)(CCc2ccccc2)C(=O)N1 |  | 3.48% (inactive) |
| CCCOC(=O)C1C2c3ccccc3C(c3ccccc32)C1C(=O)O (stereo not given) |  | 16.8% (inactive) |
| CC(=O)OC1C2(CC3N4C(=O)C5(CO)SSC4(CC31O)C(=O)N5C)OC(C)C(C)(C)C2=O (stereo not given) | 0.58 µM (active) |  |
| COc1cccc(C(c2nnnn2-c2ccc3c(c2)OCCO3)N2CCC3(CC2)C(=O)NCN3c2ccccc2)c1OC (stereo not given) | 16.4 µM (active) |  |
| CCC(=O)OC(Cc1ccccc1)(c1ccccc1)C(C)CN(C)C (stereo not given) |  | -11.7% (inactive) |
| COc1ccc2c(c1)NP(=S)(c1ccccc1)N2 (stereo not given) |  | 17.6% (inactive) |
| CCC(C)(O)C(=O)OC1C(=O)OC2CC3C(C)=CC(=O)C(O)C3(C)C3C4(O)OCC23C1C(C)C4O (stereo not given) | 0.0411 µM (active) |  |
| COc1cc(C(=O)N2Cc3ccc(Br)cc3-n3nncc3C2)cc(OC)c1OC |  | 18.9% (inactive) |
| CCN1C(=O)NC(=O)C2(CCCC2)C1=O |  | 0.17% (inactive) |
| CSc1ccc(C(=O)C2CCCN(Cc3ccn[nH]3)C2)cc1 (stereo not given) |  | 13.8% (inactive) |
| CCC1(CC(C)c2ccccc2)C(=O)NC(=O)NC1=O (stereo not given) |  | 5% (inactive) |
| C[C@H]1CN([C@@H](C)CO)C(=O)CCCn2nncc2CO[C@H]1CN(C)C(=O)Oc1cccc2ccccc12 |  | 10.6% (inactive) |
| O=[N+]([O-])c1ccc(Cl)c(Cl)c1 |  | 24.3% (inactive) |
| CC1CCCN1CCC(C(N)=O)(c1ccccc1)c1ccccc1 (stereo not given) |  | -8.22% (inactive) |
| CC(C)CN1Cc2cc(N3CCCCC3)ccc2-n2nncc2C1 |  | 0.618% (inactive) |
| CCN(CC)CCOC(=O)c1cc2cc(COC)ccc2o1 |  | 4.54% (inactive) |
| CNC(=O)O/N=C(\N)Cc1csc2ccc(Cl)cc12 | 20.6 µM (active) |  |
| COC(=O)C[C@H]1CC[C@H]2NC[C@@H](O)COC[C@@H]2O1 |  | 22.5% (inactive) |
| CSCCC(c1nnnn1C(C)(C)C)N1CCC(n2c(=O)[nH]c3ccccc32)CC1 (stereo not given) |  | -23.7% (inactive) |

| Compound | Potency | activity, negative = toxicity |
| --- | --- | --- |
| S=C(NCCc1ccccc1)N1Cc2cc(N3CCOCC3)ccc2-n2nncc2C1 |  | -18.7% (inactive) |
| C[C@]12CCC3C(CC[C@H]4[C@H](O)[C@H](O)CC[C@]34C)C1CCC2=O (stereo not given in full) |  | 1.29% (inactive) |
| COC(=O)C1=C(c2ccc(C(C)=O)cc2)C[C@@H]2CC[C@H]1N2C(=O)NCCNC(C)=O |  | 7.51% (inactive) |
| Oc1cc2c(cc1O)CN(C(=S)NCCc1ccc(Cl)cc1)CCC2 |  | 5.49% (inactive) |
| O=C1NC(=O)N(Cc2ccco2)C(=O)/C1=C\c1ccc(-c2ccc(F)cc2)o1 | 18.4 µM (active) |  |
| CCOC(=O)c1cccc(C2=C(CNC(=O)c3ccncc3)[C@H]3CC[C@@H](C2)N3Cc2ccccc2)c1 |  | -5.65% (inactive) |
| CCOC(=O)CC(SP1(=S)OCC2(CCCCO2)C(C2CCCCO2)O1)C(=O)OCC (stereo not given) |  | 6.11% (inactive) |
| Cc1cc(C)c2c(c1)NP(=S)(c1ccccc1)N2 (stereo not given) |  | -13.9% (inactive) |
| C[C@]12CCC3C(CC[C@H]4C[C@@H](O)CC[C@]34C)C1CC[C@@H]2O (stereo not given in full) |  | -4.31% (inactive) |
| NC(=O)Nc1cccc(C(F)(F)F)c1 |  | 0.786% (inactive) |
| CC(=O)Cc1ccc(OC(C)C)cc1 |  | 22.5% (inactive) |
| CNC(=O)Nc1ccc(C(O)(C(=O)OC)C(F)(F)F)cc1 (stereo not given) |  | 3.8% (inactive) |
| C[C@]12CCC3C(CC[C@H]4[C@H](O)[C@H](O)CC[C@]34C)C1CC[C@@H]2O (stereo not given in full) |  | 7.82% (inactive) |
| COc1ccc2c3c1O[C@H]1C[C@@H](O)C=C[C@@]31CCN(C)C2 | 5.8 µM (active) |  |
| CCNS(=O)(=O)c1ccc(NC(=O)Nc2cccc(C(F)(F)F)c2)cc1 | 11.2 µM (active) |  |
| Cc1ccc(OC(=O)N(C)C[C@@H]2OCc3cnnn3CCCC(=O)N([C@H](C)CO)C[C@@H]2C)cc1 |  | 0.516% (inactive) |
| COc1cccc(OC)c1C(=O)NC(=S)N1C[C@H]2C[C@H](C1)c1cccc(=O)n1C2 |  | 6.67% (inactive) |
| COC1C(O)C(C)OC(OC2CCC3(C=O)C(CCC4C3CCC3(C)C(C5=CC(=O)OC5)CCC43O)C2)C1O (stereo not given) | 0.0184 µM (active) |  |
| COC(=O)N1C(c2ccccc2)C1c1ccccc1 (stereo not given) |  | 22.5% (inactive) |
| CC(=O)C1(O)CCC2C3CCC4=C(Cl)C(=O)CCC4(C)C3CCC21C (stereo not given) |  | -28.9% (inactive) |
| Cc1cc(-c2ccc(N)c(C)c2)ccc1N |  | 12.8% (inactive) |
